A short description of test [1]: NCI Yeast Anticancer Drug Screen. Data for the rad50 strain (AID 155).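 Further: 0% = growth of vehicle-only cultures of the same strain.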 The following applies: S. cerevisiae rad50 strain growth inhibition, active compounds read high. An outline of the steps: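 Yeast carrying a defined DNA repair defect were exposed to test compounds, and growth was compared with vehicle-treated controls to give percent inhibition.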
Test [2] in a line: NCI Yeast Anticancer Drug Screen. Data for the mec2-1 strain (AID 157). The following applies: S. cerevisiae mec2-1 strain, active compounds read high. An outline of the steps: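 Readout is yeast growth inhibition, normalised to vehicle-treated controls, in the mec2-1 strain exposed to compound.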
Test [3] can be described thus: NCI Yeast Anticancer Drug Screen. Data for the sgs1 mgt1 strain (AID 161).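 Further: 0% = growth of cultures given vehicle only.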 The following applies: S. cerevisiae sgs1 mgt1 strain, active compounds read high. An outline of the steps: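 Growth of a repair-deficient yeast mutant was monitored after compound treatment and expressed as inhibition relative to vehicle-treated cultures.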
Test [4] in a line: NCI Yeast Anticancer Drug Screen. Data for the cln2 rad14 strain (AID 165).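 Further: 0% = growth equal to vehicle treated cultures.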 The following applies: S. cerevisiae cln2 rad14 strain, active compounds read high. A digest of the protocol: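 Relative to vehicle controls, growth inhibition of compound-treated cln2 rad14 yeast was recorded.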
Test [5] is described as follows: NCI Yeast Anticancer Drug Screen. Data for the bub3 strain (AID 167). The following applies: S. cerevisiae bub3 mutant strain, active compounds read high. An outline of the steps: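 Compounds were applied to a genetically altered yeast strain carrying a cell-cycle control defect. Growth inhibition was scored against vehicle-treated controls.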
Test [6] can be described thus: NCI Yeast Anticancer Drug Screen. Data for the mlh1 rad18 strain (AID 175). The following applies: S. cerevisiae mlh1 rad18 strain growth inhibition, active compounds read high. An outline of the steps:
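Test agents were incubated with a yeast strain of defined genotype (DNA damage repair defect). Inhibition of growth was derived by comparison with vehicle-exposed cultures.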

[7] abbreviates: at 5.0 µM (retest, dose inferred, filed as 0.5).
The mark [8] stands for this setting: at 50.0 µM (retest, dose inferred, filed as 5.0).

Structures are written as SMILES. Compounds without any hit were thinned out: in the full panel of roughly 79,000, 15% have a hit. Unmarked numbers belong to inactive results. Activity calls are given as the source filed them. No stated cut-off is given here; in the data, active means growth inhibition above about 70%; inactive means the rest.

In the case of `Oc1ccccc1N=Cc1ccccc1`, the growth inhibition in test [1] (setting [7]) is 23%; in test [1] (setting [8]), 75% (active); in test [1] (at 50.0 µM) it was 61%; in test [2] (setting [7]) it was 13%; in test [2] (setting [8]) it was 35%; in test [2] (at 50.0 µM) it was 44.2%. Besides, the growth inhibition is 21% in test [3] (setting [7]); 29% in test [3] (setting [8]); 60.6% in test [3] (at 50.0 µM); 12% in test [4] (setting [7]); 45% in test [4] (setting [8]); 19.5% in test [4] (at 50.0 µM). Further, the growth inhibition in test [5] (setting [7]) was 56%; in test [5] (setting [8]) it was 86% (active); in test [5] (at 50.0 µM) it was 77.5% (active); in test [6] (setting [7]), 41%; in test [6] (setting [8]), 81% (active); in test [6] (at 50.0 µM) it was 72.5% (active).
Regarding `COc1ccc2nc3cc([N+](=O)[O-])ccc3c(NNc3ccccc3)c2c1`, the growth inhibition in test [1] (setting [7]) is -2%; in test [1] (setting [8]) it was -5%; in test [1] (at 50.0 µM) it was 62.2%; in test [2] (setting [7]) it was 5%; in test [2] (setting [8]) it was -4%; in test [2] (at 50.0 µM), 1.7%. In addition, the growth inhibition was -2% in test [3] (setting [7]); -13% in test [3] (setting [8]); 49.1% in test [3] (at 50.0 µM); 3% in test [4] (setting [7]); -12% in test [4] (setting [8]); 29.7% in test [4] (at 50.0 µM). Besides, the growth inhibition is 3% in test [5] (setting [7]); 6% in test [5] (setting [8]); 5% in test [5] (at 50.0 µM); 0% in test [6] (setting [7]); -11% in test [6] (setting [8]); 60.8% in test [6] (at 50.0 µM).
Take `Cc1cc2nc(CC(=O)c3ccncc3)c(=O)[nH]c2cc1C`: the growth inhibition in test [1] (setting [7]) is -28%; in test [1] (setting [8]) it was 9%; in test [1] (at 50.0 µM), 6.65%; in test [2] (setting [7]), 8%; in test [2] (setting [8]), -11%; in test [2] (at 50.0 µM), 11.7%. In addition, the growth inhibition in test [3] (setting [7]) was 1%; in test [3] (setting [8]) it was 17%; in test [3] (at 50.0 µM), 21.6%; in test [5] (setting [7]) it was -5%; in test [5] (setting [8]), 24%; in test [5] (at 50.0 µM), 7.45%. The growth inhibition in test [6] (setting [7]) is -18%; in test [6] (setting [8]), 21%; in test [6] (at 50.0 µM) it was 73.1% (active).
Regarding `c1csc(-c2[nH]nc3c2CCc2ccccc2-3)c1`, the growth inhibition in test [1] (setting [7]) was 19%; in test [1] (setting [8]), 97% (active); in test [1] (at 50.0 µM), 98.3% (active); in test [2] (setting [7]), -13%; in test [2] (setting [8]) it was 97% (active); in test [2] (at 50.0 µM), 96.6% (active). Besides, the growth inhibition in test [3] (setting [7]) was -2%; in test [3] (setting [8]), 98% (active); in test [3] (at 50.0 µM), 97.6% (active); in test [4] (setting [7]) it was -6%; in test [4] (setting [8]), 96% (active); in test [4] (at 50.0 µM), 98.5% (active). Also, the growth inhibition is 18% in test [5] (setting [7]); 98% (active) in test [5] (setting [8]); 97.1% (active) in test [5] (at 50.0 µM); -3% in test [6] (setting [7]); 97% (active) in test [6] (setting [8]); 98.8% (active) in test [6] (at 50.0 µM).
As to `N#C/C(=N\Nc1ccc(Cl)cc1)C(=O)C1CC1`, the growth inhibition in test [1] (setting [7]) is 59%; in test [1] (setting [8]), 62%; in test [1] (at 50.0 µM), 86.4% (active); in test [2] (setting [7]), 41%; in test [2] (setting [8]), 46%; in test [2] (at 50.0 µM) it was 77.5% (active). Further, the growth inhibition in test [3] (setting [7]) was 58%; in test [3] (setting [8]) it was 70% (active); in test [3] (at 50.0 µM), 85.7% (active); in test [4] (setting [7]), 55%; in test [4] (setting [8]) it was 55%; in test [4] (at 50.0 µM), 85.5% (active). Further, the growth inhibition is 62% in test [6] (setting [7]), 69% in test [6] (setting [8]) and 82% (active) in test [6] (at 50.0 µM).
As for `CCOC(=O)COc1cc(-c2ccccc2F)nc2cc3c(cc12)OCO3`, the growth inhibition is 9% in test [1] (setting [7]); 24% in test [1] (setting [8]); 14.7% in test [1] (at 50.0 µM); 4% in test [2] (setting [7]); 6% in test [2] (setting [8]); 15.1% in test [2] (at 50.0 µM). Moreover, the growth inhibition was -16% in test [3] (setting [7]); -9% in test [3] (setting [8]); 47.2% in test [3] (at 50.0 µM); 8% in test [4] (setting [7]); 15% in test [4] (setting [8]); 23.6% in test [4] (at 50.0 µM). The growth inhibition was 12% in test [6] (setting [7]), 26% in test [6] (setting [8]) and 17.6% in test [6] (at 50.0 µM).
On to `Oc1ccc(Br)cc1Sc1cc(Br)ccc1O`, for which the growth inhibition was 6% in test [1] (setting [7]); 99% (active) in test [1] (setting [8]); 87.9% (active) in test [1] (at 50.0 µM); 28% in test [2] (setting [7]); 99% (active) in test [2] (setting [8]); 99.7% (active) in test [2] (at 50.0 µM). Also, the growth inhibition in test [3] (setting [7]) is 26%; in test [3] (setting [8]) it was 100% (active); in test [3] (at 50.0 µM) it was 99.7% (active); in test [4] (setting [7]) it was 14%; in test [4] (setting [8]), 98% (active); in test [4] (at 50.0 µM), 99.4% (active). For the same molecule, the figures for the growth inhibition in test [6] (setting [7]), in test [6] (setting [8]) and in test [6] (at 50.0 µM) were 53%, 99% (active) and 99.5% (active), respectively.
Turning to `CCC[CH2][Sn]([CH2]CCC)([CH2]CCC)[O]C(=O)C(OC(C)=O)c1ccccc1` (configuration not stated), the growth inhibition was 99% (active) in test [1] (setting [7]); 99% (active) in test [1] (setting [8]); 91.5% (active) in test [1] (at 50.0 µM); 99% (active) in test [2] (setting [7]); 99% (active) in test [2] (setting [8]); 92.2% (active) in test [2] (at 50.0 µM). The growth inhibition is 99% (active) in test [3] (setting [7]); 99% (active) in test [3] (setting [8]); 91.5% (active) in test [3] (at 50.0 µM); 99% (active) in test [5] (setting [7]); 99% (active) in test [5] (setting [8]); 90.2% (active) in test [5] (at 50.0 µM). Besides, the growth inhibition in test [6] (setting [7]) is 100% (active); in test [6] (setting [8]), 100% (active); in test [6] (at 50.0 µM) it was 91% (active).
As to `O=C1Nc2ccc(Br)cc2C1=O`, the growth inhibition in test [1] (setting [7]) was -8%; in test [1] (setting [8]), 95% (active); in test [1] (at 50.0 µM) it was 96.9% (active); in test [2] (setting [7]) it was -31%; in test [2] (setting [8]), 64%; in test [2] (at 50.0 µM), 99.7% (active). Moreover, the growth inhibition in test [3] (setting [7]) is -5%; in test [3] (setting [8]), 42%; in test [3] (at 50.0 µM), 99.8% (active); in test [5] (setting [7]) it was -13%; in test [5] (setting [8]), 98% (active); in test [5] (at 50.0 µM) it was 99.4% (active). Further, the growth inhibition was -9% in test [6] (setting [7]), 91% (active) in test [6] (setting [8]) and 99.6% (active) in test [6] (at 50.0 µM).
Take `CC1CC(C)(C)OB(OC(C)CC(C)(C)OB2OC(C)CC(C)(C)O2)O1` (configuration not stated): the growth inhibition was -4% in test [1] (setting [7]); -35% in test [1] (setting [8]); 9.6% in test [1] (at 50.0 µM); -1% in test [2] (setting [7]); -39% in test [2] (setting [8]); 15.7% in test [2] (at 50.0 µM). The growth inhibition in test [3] (setting [7]) was -4%; in test [3] (setting [8]), -35%; in test [3] (at 50.0 µM) it was 22.6%; in test [4] (setting [7]), 2%; in test [4] (setting [8]), -43%; in test [4] (at 50.0 µM), 83% (active). In addition, the values for the growth inhibition in test [6] (setting [7]), in test [6] (setting [8]) and in test [6] (at 50.0 µM) were 0%, -34% and -32.9%, respectively.
For `OC(Cc1cc(CC(O)(C(F)(F)F)C(F)(F)F)nc(CC(O)(C(F)(F)F)C(F)(F)F)c1)(C(F)(F)F)C(F)(F)F`, the growth inhibition in test [1] (setting [7]) is 8%; in test [1] (setting [8]) it was 99% (active); in test [1] (at 50.0 µM), 99.5% (active); in test [2] (setting [7]), 1%; in test [2] (setting [8]), 100% (active); in test [2] (at 50.0 µM), 99.5% (active). Besides, the growth inhibition in test [3] (setting [7]) is -9%; in test [3] (setting [8]) it was 99% (active); in test [3] (at 50.0 µM), 99.4% (active); in test [4] (setting [7]) it was 29%; in test [4] (setting [8]) it was 100% (active); in test [4] (at 50.0 µM), 97.8% (active). For the same molecule, the growth inhibition was -15% in test [5] (setting [7]); 100% (active) in test [5] (setting [8]); 99.3% (active) in test [5] (at 50.0 µM); 19% in test [6] (setting [7]); 99% (active) in test [6] (setting [8]); 99.5% (active) in test [6] (at 50.0 µM).

The values above are taken from PubChem BioAssay (NCI).
